NR3A LBD binder: modulates the human NR3A ligand-binding domain; Tm shift relative to glycine control, % at 25 µM; NR3A LBD differential scanning fluorimetry, Tm shift; 0% = protein alone, 100% = glycine-bound protein; 340,000 compounds, 2.5% hits;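 active means melting temperature shift of at least 10% of the positive control shift, at one fixed dose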
Yeast superoxide: caloric restriction mimetics inhibiting age-related superoxide in yeast | S. cerevisiae aged cells, superoxide DHE fluorescence; active compounds read low | 330,000 compounds, 0.18% hits | AID 2690 | superoxide response (% of plate mean), % at 10 µM;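 active means superoxide response under a set limit, about three screen SD below normal, cut at about 65% in these data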;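 further: yeast aged for seven days with compound at 30 °C before DHE staining; 100% = average MFI of all compound-treated wells on the plate with controls excluded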
dFosB act: enhances mouse delta FosB homodimer DNA binding. P13346. purified delta FosB, TAMRA-CDK5 oligo fluorescence polarization; percent of positive-control signal above neutral wells. activation, % at 25 µM. 340,000 compounds, 0.99% hits. AID 493131;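 active means mean activation above about 17%, with every replicate also reaching it, limit read from the data, passing the limit was not always enough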
NALP1 inh: inhibitors of NALP1 inflammasome in yeast; S. cerevisiae NALP1/ASC/caspase-1 growth, X-gal OD620, 72 h; inhibition, % at 10 µM; 280,000 compounds, 0.61% hits; AID 2071; in the data active means inhibition mostly above about 24%, no sharp cut-off; inactive means mostly below about 32%
UBC13 polyUb: blocks human UBC13 polyubiquitin chain formation; P61088; TR-FRET; inhibition, % at 20 µM; 330,000 compounds, 0.47% hits; AID 485273; in the data active means inhibition above about 45%, passing the limit was not always enough
Target sequence (P61088 whole entry, looked up): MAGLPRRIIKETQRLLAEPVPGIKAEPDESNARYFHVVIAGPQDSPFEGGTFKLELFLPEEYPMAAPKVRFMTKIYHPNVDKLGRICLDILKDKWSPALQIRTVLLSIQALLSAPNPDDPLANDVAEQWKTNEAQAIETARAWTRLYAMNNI
* = called active by the depositor; ? = inconclusive; · = not tested or not shown. In the library only some 4.3% were active in any assay of this set; here they are far more common.

SMILES	NR3A LBD binder	Yeast superoxide	dFosB act	NALP1 inh	UBC13 polyUb
CCCN(CC(=O)Nc1cccc(Br)c1)CC(=O)Nc1ccc(F)c(F)c1F	22.4*	100.9	1.9	22.2	1.3
Cc1cc2oc(=O)cc(CN3CCN(C/C=C/c4ccccc4)CC3)c2cc1O	·	96.5	24.6*	16.9	-2.1
Nc1nc(Nc2ccc(Cl)cc2)nc(NCc2ccco2)c1[N+](=O)[O-]	3.5	117.3	57.2*	2.0	3.3
CC1CN=C(c2ccccc2)O1 (stereo not given)	-6.0	·	-15.4	·	·
NS(=O)(=O)c1ccc(NC(=O)c2ccc(-c3ccccc3)cc2)cc1	2.4	·	11.6	-17.2	·
COc1ccc(-c2csc(NC(=O)c3cccc(N4C(=O)CCC4=O)c3)n2)cc1C	-6.0	93.4	-6.2	15.2	28.1
O=C(Nc1ccc(Br)c(C(F)(F)F)c1)c1ccc(C(F)(F)F)cc1	23.9*	90.7	·	·	-1.0
Clc1cccc(Nc2nc(-c3ccncc3)cs2)c1	30.6*	113.2	-0.5	-16.3	9.5
Oc1ccccc1/C=N/Nc1ccccc1	12.7*	71.7	-7.5	41.7	-24.7
CC(C)(C)C(=O)Nc1nnc(SCC(=O)NC2CC2)s1	-4.0	91.6	-0.8	18.8	4.8
COc1ccc(NC(=O)c2cccc3ccccc23)cc1	21.8*	115.2	-1.3	5.9	-2.8
OCC(O)C1OC(Nc2ccc(Cl)cc2)C(O)C1O (stereo not given)	-2.3	102.7	7.3	·	2.8
CCNc1nc(N2CCOCC2)nc(N(c2ccccc2)c2ccccc2)n1	2.4	88.5	-2.2	·	1.1
CCOC(=O)C1CCN(S(=O)(=O)c2ccc3c(c2)CC(C)N3C(=O)C2CCC2)CC1 (stereo not given)	24.1*	116.1	-0.9	-8.5	10.1
COc1ccc(C(=O)c2c(N)sc3c2CCN(C(=O)OC(C)(C)C)C3)cc1	13.1*	94.3	·	·	-8.5
CCc1ccc(CNC(=O)c2ccc(NC(=O)C3=CSCCO3)cc2)cc1	-7.3	97.6	23.2*	8.8	-11.4
CN(CC(=O)Nc1ccccc1Cl)C(=O)c1cc(C2CC2)nn1-c1ccccc1	1.1	94.5	-5.3	·	7.0
COCCN=C1Sc2nc3ccc(C)cc3cc2CN1Cc1ccco1	0.5	93.2	-24.1	48.2*	-17.5
CCN(CC)C(=O)Cn1cc(S(=O)(=O)CC(=O)NCc2ccc(C)cc2)c2ccccc21	1.8	93.4	-7.6	3.5	-4.5
Cc1ccc(Cn2c(C(C)Nc3nc(-c4ccc(Cl)c([N+](=O)[O-])c4)cs3)nc3cc(C(F)(F)F)ccc32)cc1 (stereo not given)	14.3*	106.7	-4.5	·	-52.3
O=C(Nc1cccc(Br)c1)c1ccc2c(c1)SC1=NS(=O)(=O)CCN12	18.5*	98.3	0.1	·	11.2
c1cc2ccc3ccc(-n4cnnn4)c4ccc(c1)c2c34	-0.4	125.5	25.1*	18.4	11.5
O=C(NCCc1nc2ccccc2[nH]1)c1ccc(Cl)c([N+](=O)[O-])c1	-8.3	111.2	-9.0	17.7	-0.2
Cn1cnc(S(=O)(=O)N2CCN(c3ccccc3)CC2)c1	0.2	115.3	-5.5	-8.4	-3.1
O=C(CCc1nc2ccccc2c(=O)[nH]1)Nc1nnc(SCc2ccc(Cl)cc2)s1	-3.1	101.6	?	·	-8.3
SMILES	NR3A LBD binder	Yeast superoxide	dFosB act	NALP1 inh	UBC13 polyUb
CC(NCc1ccc(OCC(N)=O)cc1)C12CC3CC(CC(C3)C1)C2 (stereo not given)	0.8	110.7	-15.3	10.7	0.8
O=C(Nc1ccc(F)cc1)Nc1ccc(S(=O)(=O)N2CCCC2)cc1	28.4*	91.0	-7.1	·	2.8
CCCn1c2ccccc2c2cnn(CC(=O)NCCCN3CCN(c4ccccc4)CC3)c(=O)c21	0.1	94.3	-7.5	23.7	15.5
COc1ccc(-c2cc(C(F)(F)F)nc(-n3ccnc3)n2)cc1	-0.8	106.9	-12.4	10.9	-2.9
Cc1cc(C)cc(NC(=O)c2ccc(NC(=O)c3ccco3)cc2)c1	18.2*	120.8	-3.7	3.2	-8.4
COc1cccc(/C=N/NC(=O)CCCC(=O)Nc2ccc(Br)cc2)c1	20.2*	104.4	-5.2	36.4	9.1
CN(C)CCNc1ncnc2c1sc1nc(N3CCCC3)c3c(c12)CC(C)(C)OC3	-0.2	91.7	?	-2.9	24.1
COc1ccc(-c2c(C)cc3oc(=O)cc(-c4ccccc4)c3c2C)cc1	15.4*	113.6	-5.5	·	·
CC(C)Oc1ccc(/C=N/NC(=O)c2nnn(-c3nonc3N)c2CN(C)c2ccccc2)cc1	10.6*	84.8	-3.9	5.0	-29.5
COc1cc(-c2oc3cc(O)cc(O)c3c(=O)c2O[C@@H]2O[C@H](COC3O[C@@H](C)[C@H](O)[C@@H](O)[C@H]3O)[C@@H](O)[C@H](O)[C@H]2O)ccc1O (stereo not given in full)	12.9*	99.9	-0.9	·	-18.5

Assay outcomes from PubChem.
